# According to ChEMBL document CHEMBL3988442, “University of Dundee, Small-Polar-MMV Screening Library” (2021):
# Screen size: about 48,000 compounds; about 13,000 (27%) showed an effect of 50% or more. The list shows a part of the results.
# System: Wolbachia pipientis
# Experiment: Anti-Wolbachia Cell-Based Screen
# Type: functional
# Parameters: scale not given: in the data most compounds retested in dose-response had high values
# Settings: 5 µM
row,SMILES,Percent Effect [%]
1,COc1ncccc1C(=O)N1CCC(c2nc3c(C)cccc3[nH]2)CC1,-11.64
2,CCCS(=O)(=O)N1CC(=O)N(Cc2cccc(OC)c2OC)CC(O)C1 (centres undefined),125.8
3,Cc1cccc(CN2CCC3(CCC(CC(=O)N(C)C)CC3)CC2)n1.O=C(O)C(F)(F)F,-48.49
4,CCNC(=O)C1CCN(Cc2ccc(C(=O)Nc3cnns3)cc2)C1 (centres undefined),106
5,O=c1oc(-c2ccc(F)cc2)nn1CN1CCCCC1,107.7
6,CC(C)c1nc(C2CCCN2C(=O)c2ccc(N(C)C)nn2)no1 (centres undefined),2.138
7,CC(C)NC(=O)N1CCOC2(CCCN(c3cccc(C#N)c3)C2)C1 (centres undefined),-9.45
8,CCS(=O)(=O)CC(=O)NCC1(c2c(F)cccc2F)CCCC1,-2.417
9,CS(=O)(=O)NCCNC(=O)NC1(c2ccc(F)cc2)CCCC1,1.188
10,CCCn1ncnc1C(C)NC(=O)C1CCN(CC(N)=O)CC1 (centres undefined),-16.66
11,NC(=O)C1CCN(C(=O)Cc2ccc(Cl)c(Cl)c2)CC1,-1.39
12,CSCCN1CCC(NC(=O)c2cccc(C3CCCNC3)c2)CC1 (centres undefined),92.44
13,Cc1nnc2n1CCN(C(C)c1nnc(-c3cccs3)o1)C2 (centres undefined),4.366
14,OCC(O)CSCc1nnc(-c2cccc(F)c2)o1 (centres undefined),6.518
15,CSc1c[nH]nc1NS(=O)(=O)c1cc(F)ccc1C,-3.23
16,CS(=O)(=O)c1snnc1C1CCN(Cc2cccc(O)c2)CC1,145.1
17,Cc1cc2[nH]c(CN3CCOC(Cc4ccccc4)C3)cc(=O)n2n1 (centres undefined),-6.493
18,CCC1COCCN1C(=O)CNC(=O)c1ccoc1C (centres undefined),-13.26
19,CN(C)[C@H]1C[C@@H](Cc2cc(CO)on2)C1(C)C,2.334
20,NC(=O)C1(c2cnccn2)CCCN1Cc1ccncc1 (centres undefined),100.7
21,O=C(CSC1=NS(=O)(=O)c2cc(Cl)ccc2N1)c1ccccc1,112.7
22,O=C(c1ccoc1)N1CCC(Nc2cccnn2)CC1,90.61
23,CCCC(C)NC(=O)c1ccc(-c2ccco2)[nH]c1=O (centres undefined),12.91
24,O=C(CN1CCN(CCO)CC1)NCCc1c(F)cccc1F,0.9837
25,COCCN1CCN(CC(=O)N(C)Cc2ccc(F)cc2)CC1C (centres undefined),0.8723
26,CN1CCCN(S(C)(=O)=O)c2cc(F)ccc21,-11.53
27,FC(F)(F)c1cc(C2CCNCC2)nc(-c2ccsc2)n1,147.1

row,SMILES,Percent Effect [%]
1,CCN(CC)CCNCc1cc(O)c2cc(C)ccc2n1,11.73
2,Cc1nc(O)cc(C2CCCN(C(=O)COCc3ccccc3)C2)n1 (centres undefined),12.86
3,Cc1cc(Br)c(O)c(C(=O)N2CCC(CN3CCCCCC3)CC2)c1,20
4,CCN(Cc1noc(CC(C)C)n1)Cc1ncccc1C(=O)O,0.41
5,CNc1nc(C(=O)N2CCCN(c3ccnc(C)c3)CC2)cs1,103.6
6,FC(F)(F)c1ccc(CN2CCN(Cc3cscn3)CC2)cc1,-5.816
7,N#CC(NC(=O)CCC(=O)NC1CCCC1)c1ccc(F)cc1F (centres undefined),-15.9
8,N#Cc1ccsc1N1CCC(Sc2ncc[nH]2)C1=O (centres undefined),95.53
9,c1csc(CN2CC[C@H]3O[C@@H](COCC4CC4)CC[C@H]32)c1,-24.01
10,Cc1ncsc1CCN(C)C(=O)CN1CCCCCC1=O,-1.63
11,O=C(NCCc1ccccc1)C1CCC(Cn2cnnn2)CC1 (centres undefined),3.007
12,CCOCc1nn(CC2CC2)c2c1CN(C(=O)c1ccno1)CC2,13.02
13,COc1ccnc(C(=O)N2CCCC(c3noc(C)n3)C2)c1 (centres undefined),-1.667
14,CNC(=O)[C@H]1C[C@@H]2CN(S(=O)(=O)c3ccc(F)cc3)C[C@@H]2N1C.O=C(O)C(F)(F)F,-8.738
15,CCS(=O)(=O)CCNc1nc(C2CCCC2)nc2c1cnn2C,3.087
16,COCCCn1ccnc1-c1cnc(OC)nc1,-18.72
17,Cc1noc(NCc2cn(C)nc2-c2ccncc2)n1,86.63
18,CC1c2ncc(Cn3cccn3)n2CCN1Cc1ccccn1.O=C(O)C(F)(F)F.O=C(O)C(F)(F)F (centres undefined),102.5
19,Cn1cc(N2C(=O)CC[C@@H]3[C@H]2CCN3CC2CCOCC2)cn1.O=C(O)C(F)(F)F,100.5
20,CCc1nc(CC(=O)N2CCCC2c2c(C)nn(C)c2OC)cs1 (centres undefined),118.7
21,O=C(CCNc1ncccn1)N1CCC(Nc2cccnn2)CC1,106.9
22,Cc1noc(C)c1CS(=O)(=O)Cc1nc(C2CC2)no1,-5.953
23,COc1cccc(CSCC(=O)NCc2cccnc2)c1,3.69
24,Cc1nn(C)c(C)c1OCC(=O)N1CCC(O)(C(F)(F)F)CC1,-15.17
25,COc1ccc(CNC(=O)CNc2cc3c(cc2Cl)OCCCO3)cc1,0.3306
26,O=C(NCCNS(=O)(=O)c1ccc2c(c1)CCCC2)c1ccoc1,1.057
27,O=C(O)c1cn(CC2CCCN(c3cnc4ccccc4n3)C2)nn1 (centres undefined),0.3718
